Data as given in the supplement of paper PMC6555819.

How the values were obtained:
Assay in all cases: PBM binding z-score (relative to random genomic background probes); higher = stronger binding; sequences stand for … in GC…GCGATTGACAGCGTAGAATGAAGG
[1] = system: FXR:RXRa (NR concentration 270 nM, RXRa partner concentration 90 nM)
How it was run: (§1)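 Ligand-free nuclear receptor dimers were applied to custom Agilent 4×180K protein-binding microarrays whose double-stranded probes carried direct-repeat seeds, single-nucleotide variants, half-site ablations and random human genomic background sequences in 34-nt variable regions. Incubation lasted 1 h. Binding z-scores were computed against the random background probes from regression-normalized fluorescence.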

[2] = system: LXRa:RXRa (NR concentration 270 nM, RXRa partner concentration 90 nM)
How it was run: as §1

[3] = system: LXRa homodimer (NR concentration 270 nM)
How it was run: as §1

[4] = system: LXRb:RXRa (NR concentration 270 nM, RXRa partner concentration 90 nM)
How it was run: as §1

[5] = system: LXRb homodimer (NR concentration 270 nM)
How it was run: as §1

[6] = system: PPARa:RXRa (NR concentration 270 nM, RXRa partner concentration 90 nM)
How it was run: as §1

[7] = system: PPARg:RXRa (NR concentration 180 nM, RXRa partner concentration 90 nM)
How it was run: as §1

[8] = system: PPARg:RXRa 270nM:90nM, anti-RXR (NR concentration 270 nM, RXRa partner concentration 90 nM)
How it was run: as §1

[9] = system: PPARg:RXRa 30nM:10nM, anti-RXR (NR concentration 30 nM, RXRa partner concentration 10 nM)
How it was run: as §1

[10] = system: PPARg:RXRa 90nM:30nM, anti-RXR (NR concentration 90 nM, RXRa partner concentration 30 nM)
How it was run: as §1

[11] = system: PPARg:RXRa DBDmut IVT, anti-RXR (DBD mutation: RXRa K156A/R161A, NR concentration 270 nM, RXRa partner concentration 90 nM)
How it was run: as §1

[12] = system: PPARg:RXRa IVT, anti-PPARg (NR concentration 270 nM, RXRa partner concentration 90 nM)
How it was run: as §1

[13] = system: PPARg DBDmut:RXRa IVT, anti-PPARg (DBD mutation: PPARg1 K132A/R137A, NR concentration 270 nM, RXRa partner concentration 90 nM)
How it was run: as §1

[14] = system: PPARg DBDmut IVT, anti-PPARg (DBD mutation: PPARg1 K132A/R137A, NR concentration 270 nM)
How it was run: as §1

[15] = system: PPARg homodimer (NR concentration 180 nM)
How it was run: as §1

[16] = system: PXR:RXRa (NR concentration 270 nM, RXRa partner concentration 90 nM)
How it was run: as §1

[17] = system: PXR homodimer (NR concentration 270 nM)
How it was run: as §1

[18] = system: RARa:RXR (NR concentration 270 nM, RXRa partner concentration 90 nM)
How it was run: as §1

[19] = system: RARa homodimer (NR concentration 270 nM)
How it was run: as §1

[20] = system: RARb:RXRa (NR concentration 270 nM, RXRa partner concentration 90 nM)
How it was run: as §1

Row | Sequence | PBM binding z-score [1] | PBM binding z-score [2] | PBM binding z-score [3] | PBM binding z-score [4] | PBM binding z-score [5] | PBM binding z-score [6] | PBM binding z-score [7] | PBM binding z-score [8] | PBM binding z-score [9] | PBM binding z-score [10] | PBM binding z-score [11] | PBM binding z-score [12] | PBM binding z-score [13] | PBM binding z-score [14] | PBM binding z-score [15] | PBM binding z-score [16] | PBM binding z-score [17] | PBM binding z-score [18] | PBM binding z-score [19] | PBM binding z-score [20]
1 | ATCTCTAGCTAAGACTCAGTTCAGTGAAGAACGC | 0.167 | 0.272 | 0.317 | -0.057 | 0.629 | -0.233 | -0.0864 | -0.493 | -0.13 | -0.144 | -0.0797 | 0.0403 | 0.405 | 0.581 | 0.595 | 0.728 | 1.14 | 0.508 | 0.699 | 0.0718
2 | ACGGACAGGTGATGAAGGTAACTCAGGCTATCAT | 0.169 | -0.084 | -0.0768 | 0.109 | -0.152 | 0.276 | 0.712 | 0.0307 | 0.33 | 0.172 | 0.288 | 0.365 | 0.082 | 0.0676 | 0.411 | 0.11 | 0.211 | 0.174 | 0.939 | 0.745
3 | TCTAGTAGGTTAGGGGCATTCAGAATGGCGTCGA | 0.875 | 0.688 | 0.102 | 1.21 | 0.903 | 1.94 | 2 | 3.69 | 3.42 | 3.55 | 4.9 | 4.09 | 0.212 | 0.421 | 1.07 | 0.642 | 0.791 | 0.791 | 0.549 | 1.35
4 | ATCTCTAGGTAAACTTCAGTGAAAGATCGATAGA | 0.831 | 0.515 | 0.351 | 0.0821 | 1.21 | 0.408 | 0.488 | 0.399 | 0.397 | 0.45 | 2.68 | 2.02 | 1.5 | 1.2 | 0.999 | 0.0812 | 0.42 | 0.344 | 1.42 | 0.268
5 | GCTCGGAGGAGAAGGTCAGAGCTTTGTCCGTAGA | 0.655 | 0.736 | -0.584 | 0.516 | -1.44 | 1.79 | -0.0558 | 0.967 | -0.721 | 0.353 | -0.348 | 0.169 | -0.938 | -2.35 | 0.184 | 1.06 | -1.02 | 1.58 | -1 | 2.3
6 | GGAACGAGGGCATTCGAGTAGATAGCATGGCGAT | 0.816 | 0.394 | -0.428 | 0.0953 | -0.937 | 1.33 | 1.11 | 0.886 | -0.0142 | 0.304 | 2.87 | 2.05 | -0.011 | -0.669 | -0.256 | 0.557 | -0.0789 | 0.335 | -0.251 | 1.56
7 | CAAACTAGGCCAAGAGGTCAAAGTCCGCTTCCCG | 5.17 | 5.51 | 4.77 | 4.72 | 1.13 | 5.68 | 6.86 | 6.66 | 5.68 | 6.63 | 6.71 | 6.57 | 1.38 | 0.62 | 2.87 | 5.62 | 1.75 | 6.34 | 1.51 | 4.2
8 | CGTCCAAGGTCAATGCTAGGTCATTGAAAGCATT | 7.16 | 6.36 | 5.55 | 4.79 | 1.21 | 5.28 | 4.04 | 4.94 | 1.89 | 3.66 | 3.36 | 3.99 | 1.51 | 0.205 | 6.45 | 5.79 | 3.15 | 6.69 | 1.7 | 5.19
9 | CCTTACGCGTCACTCCAGGTTATAGCATCGGAGT | 1.11 | 4.05 | 1.55 | 1.36 | 0.803 | 0.54 | 0.559 | -0.0823 | -0.223 | -0.192 | 0.0955 | 0.368 | 0.286 | 1 | 1.16 | 0.484 | 0.825 | 0.345 | 0.837 | 0.333
10 | ACTAGCCGGCCAAGTTTGGGTCACTCAAACAAAG | 0.307 | 0.194 | -0.183 | 0.789 | -0.664 | 1.32 | -0.0659 | -0.198 | -1.03 | -0.301 | -0.561 | 0.67 | -0.942 | -0.912 | 0.449 | 0.729 | -0.476 | 1.25 | -0.454 | 1.5
11 | CGTCCAAGGTCATAGGAGGCCAGTGAAGACAGAT | 7.24 | 5.75 | 1.07 | 4.34 | 0.536 | 5.51 | 4.37 | 5.03 | 1.54 | 3.73 | 2.81 | 3.75 | 0.813 | 0.508 | 2.54 | 5.33 | 1.53 | 4.52 | 0.617 | 5
12 | CCTAGTTGGTCAGGAGGTCTCACACCGGATATGA | 0.237 | 0.219 | 0.125 | -0.00774 | -0.246 | 0.135 | 0.469 | 0.772 | -0.0549 | 0.338 | 0.196 | 1.02 | -0.277 | 0.59 | 1.25 | -0.0259 | 0.521 | 0.0681 | 1.06 | 0.838
13 | CCTTACGGGTCAAGGTTATGGCACGGGTGGTACG | 5.49 | 3.7 | 0.0981 | 2.81 | -0.233 | 4.86 | 4.26 | 4.73 | 1.8 | 3.51 | 1.51 | 3.59 | -0.207 | -0.604 | 1.88 | 3.27 | 0.134 | 4.13 | 1.04 | 4.04
14 | CAACCTAGGTCAAGAGGTCAAAGTCCGCTTCCCG | 6.93 | 6.34 | 6.16 | 5.73 | 1.82 | 5.97 | 7.35 | 6.76 | 3.67 | 5.86 | 4.75 | 5.45 | 0.0311 | -0.16 | 5.72 | 6.26 | 2.37 | 7.74 | 2.15 | 5.42
